Source: PubChem BioAssay
In the library only some 1.1% were active in any assay of this set; here they are far more common.
NCOA2 inhibitor = human SRC2 (NCOA2) inhibition | Q15596 | HEK293 GAL4-SRC2 luciferase reporter, luminescence | inhibition, % at 9 µM | 370,000 tested, 0.17% active | AID 651957;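 active = inhibition above the mean inhibition of all tested compounds plus 3 SD, set per campaign, cut at about 52% in these data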
Shn3 3UTR inh = inhibitors of Schnurri-3 3'UTR reporter in osteoblasts. Clone20 osteoblast Shn3 3'UTR firefly luciferase, 24 h. inhibition, % at 12.5 µM. 360,000 tested, 0.52% active;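 active = mean inhibition of at least 75% with every replicate also reaching 75%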
NR5A2 inv ag = inverse agonists of human LRH-1 (NR5A2) | O00482 | HEK293T StAR-luciferase reporter, LRH-1 transfected, 24 h | inhibition, % at 3.6 µM | 360,000 tested, 0.13% active | AID 602396;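 active = inhibition above the mean inhibition of all tested compounds plus 3 SD, cut at about 73% in these data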
SRC1 inh = inhibits human SRC1 coactivator | Q15788 | HEK293 GAL4-SRC1 luciferase reporter, luminescence | inhibition, % at 3.6 µM | 360,000 tested, 0.12% active;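 active = inhibition above the campaign mean plus 3 SD, with each screening campaign given its own cutoff, cut at about 60% in these data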
NCOA3 inh = human NCOA3 inhibition; HEK293 GAL4-SRC3 luciferase reporter, luminescence; inhibition, % at 3.6 µM; 360,000 tested, 0.17% active;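 active = inhibition above a per-campaign cutoff, the mean of all compounds plus 3 SD, cut at about 60% in these data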;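 also: higher means less SRC3-driven luciferase light from the GAL4 reporter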
Target sequence (Q9Y6Q9 whole entry, looked up, the tested form may be a part): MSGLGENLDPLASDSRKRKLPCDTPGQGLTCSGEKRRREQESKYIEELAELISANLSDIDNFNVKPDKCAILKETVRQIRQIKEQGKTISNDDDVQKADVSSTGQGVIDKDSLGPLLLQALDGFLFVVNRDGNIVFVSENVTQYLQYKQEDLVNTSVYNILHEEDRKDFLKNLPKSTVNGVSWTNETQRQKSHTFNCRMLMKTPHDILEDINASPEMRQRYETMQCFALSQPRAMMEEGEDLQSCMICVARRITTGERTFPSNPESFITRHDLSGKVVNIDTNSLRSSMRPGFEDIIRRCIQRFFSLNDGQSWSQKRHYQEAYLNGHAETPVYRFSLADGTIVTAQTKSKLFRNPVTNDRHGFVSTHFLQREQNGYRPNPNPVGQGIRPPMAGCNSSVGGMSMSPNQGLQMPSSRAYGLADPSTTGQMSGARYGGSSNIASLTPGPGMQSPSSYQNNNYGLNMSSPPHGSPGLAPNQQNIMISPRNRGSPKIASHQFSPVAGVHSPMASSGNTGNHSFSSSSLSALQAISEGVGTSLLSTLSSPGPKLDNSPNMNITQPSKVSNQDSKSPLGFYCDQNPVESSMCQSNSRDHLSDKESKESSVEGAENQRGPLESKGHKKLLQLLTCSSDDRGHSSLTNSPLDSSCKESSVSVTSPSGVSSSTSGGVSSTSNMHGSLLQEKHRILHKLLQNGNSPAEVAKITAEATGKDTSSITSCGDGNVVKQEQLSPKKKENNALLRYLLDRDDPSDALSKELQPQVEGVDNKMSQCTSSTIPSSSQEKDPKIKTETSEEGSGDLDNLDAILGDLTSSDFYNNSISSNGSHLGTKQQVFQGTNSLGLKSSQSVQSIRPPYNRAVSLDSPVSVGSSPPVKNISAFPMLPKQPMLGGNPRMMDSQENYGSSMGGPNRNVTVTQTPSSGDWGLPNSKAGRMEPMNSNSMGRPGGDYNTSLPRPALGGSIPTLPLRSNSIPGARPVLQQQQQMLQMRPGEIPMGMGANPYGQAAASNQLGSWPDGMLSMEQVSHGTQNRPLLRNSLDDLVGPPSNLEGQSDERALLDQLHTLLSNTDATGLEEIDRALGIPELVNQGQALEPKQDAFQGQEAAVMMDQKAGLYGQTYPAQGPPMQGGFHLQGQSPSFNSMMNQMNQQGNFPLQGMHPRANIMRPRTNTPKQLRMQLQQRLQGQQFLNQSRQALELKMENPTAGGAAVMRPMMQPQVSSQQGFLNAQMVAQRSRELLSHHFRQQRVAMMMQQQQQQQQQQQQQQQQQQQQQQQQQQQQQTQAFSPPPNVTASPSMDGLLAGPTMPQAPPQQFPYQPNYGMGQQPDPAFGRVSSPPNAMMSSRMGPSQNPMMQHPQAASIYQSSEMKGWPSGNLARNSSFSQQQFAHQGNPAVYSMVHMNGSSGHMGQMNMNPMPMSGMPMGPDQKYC
Gli-Sufu block = antagonists of Gli-Sufu signaling. 340,000 tested, 0.74% active. Sufu-KO-LIGHT fibroblasts, Gli luciferase reporter luminescence. inhibition, % at 5 µM;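 active = inhibition above about 55%, limit read from the data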
Gli-Sufu confirm = confirmation of Gli-SUFU pathway antagonists. inhibition, % at 5 µM. shares compounds with Gli-Sufu block. AID 602428. Sufu-KO-LIGHT cells, Gli luciferase reporter, luminescence. 2,500 tested, 40% active;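 active = mean inhibition at 5 µM reaching about 45%, limit read from the data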
Gli cytotox = cytotoxic in Gli-SUFU antagonist counter-screen. cytotoxicity, % at 5 µM. 2,500 tested, 32% active. Sufu-KO-LIGHT cells cytotoxicity, ATP luminescence. shares compounds with Gli-Sufu block;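 active = mean cytotoxicity at 5 µM above about 25%, limit read from the data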;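 also: cells exposed to compound overnight for roughly 16 to 18 hours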
Wnt3a counter = counter-screen for Gli-SUFU antagonists: Wnt3a reporter inhibition; shares compounds with Gli-Sufu block; Wnt-LIGHT cells, Wnt3a-driven luciferase reporter, luminescence; inhibition, % at 6.25 µM; 2,500 tested, 20% active;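 active = mean inhibition above about 25%, limit read from the data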
Hits are given with their value; i = inactive; nt = no result given.

SMILES	NCOA2 inhibitor	Shn3 3UTR inh	NR5A2 inv ag	SRC1 inh	NCOA3 inh	Gli-Sufu block	Gli-Sufu confirm	Gli cytotox	Wnt3a counter
CC(=O)N(c1ccc(Cl)cc1)c1c[nH]c2ccccc12	i	i	i	i	i	56	i	i	i
CCc1cc(C(=O)N2CCCC(N3CCN(c4cccc(C(F)(F)F)c4)CC3)C2)n(C)n1 (stereo unspecified)	i	i	i	i	i	55	i	i	i
Cc1nc2sccn2c1-c1csc(NCc2ccccc2)n1	i	i	i	i	i	56	50	i	i
NNC(=O)c1ccc(CSc2cccc3cccnc23)cc1	i	i	i	i	i	i	nt	nt	nt
COC(=O)c1ccccc1NC(=O)C1CCCO1 (stereo unspecified)	i	i	i	i	i	i	nt	nt	nt
COC(=O)Oc1ccc(/C=C/C(=O)OC(C)C)cc1OC(=O)OC	i	94	i	i	i	i	i	i	i
O=C(c1ccccc1)N1CCN(CC#Cc2ccccc2)CC1	i	i	i	i	i	99	i	i	i
O=C(Nc1ccccc1C(F)(F)F)OCCN1C(=O)CCC12CCC(c1ccccc1)CC2 (stereo unspecified)	i	nt	nt	nt	nt	nt	nt	nt	nt
Cc1nc2ccccc2n1CC(O)COc1ccc(Br)cc1 (stereo unspecified)	i	i	i	i	i	i	nt	nt	nt
COC(=O)[C@]12C[C@H](CC(=O)NCCc3ccccc3OC)C(=O)N(Cc3cccc4ccccc34)C1=C[C@H](C(C)(C)C)O[C@@H]2C	i	nt	nt	nt	nt	nt	nt	nt	nt
Cc1cc(N2CCN(c3ccc(C(F)(F)F)cc3[N+](=O)[O-])CC2)c2ccccc2n1	i	i	i	i	i	i	i	i	i
COc1cc(OC)cc(-c2cc3nc(C)c(CCC(=O)NC(C)CCc4ccco4)c(C)n3n2)c1 (stereo unspecified)	i	i	i	i	i	i	nt	nt	nt
CCCCCCCCN1C(=O)[C@@H](CC(=O)N2CCCCC2)C[C@@]2(C(=O)OC)C1=C[C@H](C(C)C)O[C@@H]2C1CC1	i	nt	nt	nt	nt	nt	nt	nt	nt
C#CCNC(=O)C[C@H]1C[C@@]2(C(=O)OC)C(=C[C@H](C(C)(C)C)O[C@@H]2C)N(Cc2cccc3ccccc23)C1=O	i	nt	nt	nt	nt	nt	nt	nt	nt
COCCCNC(=O)C[C@H]1C[C@@]2(C(=O)OC)C(=C[C@H](C3CCCC3)O[C@@H]2C)N(CCc2ccc(OC)c(OC)c2)C1=O	i	nt	nt	nt	nt	nt	nt	nt	nt
CCC[C@@H](/C=C/C(=O)OC(C)(C)C)Sc1ccccc1OC	i	nt	nt	nt	nt	nt	nt	nt	nt
COc1ccc(CN2CCSCC2)c(OC)c1C	i	i	i	i	i	59	i	i	i
COc1ccc(C(=O)OCCCN(C)C2CN(Cc3cn(Cc4ccccc4Cl)nn3)S(=O)(=O)C2)cc1OC (stereo unspecified)	i	nt	nt	nt	nt	nt	nt	nt	nt
CCCOc1nc2c(c(=O)n(C)c(=O)n2C)n1C	i	i	i	i	i	i	nt	nt	nt
CCN(C1CCCCC1)S(=O)(=O)c1ccc(S(=O)(=O)NCc2ccncc2)cc1	i	i	i	i	i	60	50	31	55
CN(Cc1cnc2nc(N)nc(N)c2n1)c1ccc(C(=O)NC(CCC(=O)O)C(=O)O)c2ccccc12 (stereo unspecified)	i	i	i	72.7	64.1	57.9	i	29.4	i
O=C(NCCCn1ccnc1)C(=O)NCC1OCCN1S(=O)(=O)c1ccccc1 (stereo unspecified)	i	i	i	i	i	i	nt	nt	nt
COC(=O)c1cc(S(=O)(=O)N2CCC(c3cc(OC)ccc3OC)C2)c[nH]1 (stereo unspecified)	i	i	i	i	i	i	i	28	i
COc1ccc(CN2CCC(C(=O)Nc3ccc(Oc4cccnc4)cc3)CC2)cc1	i	i	i	i	i	i	nt	nt	nt
CCN(CCn1cccn1)C(=O)c1ccc(OC2CCN(C(=O)COC)CC2)cc1	i	i	i	i	i	i	nt	nt	nt
C=CCOc1nc2c(c(=O)n(C)c(=O)n2C)n1Cc1ccc(Cl)cc1	i	i	i	i	i	72	61	27	i
COC(=O)[C@@]12CCCCC3=C1N(CCC3)C(=O)[C@H]2CC(=O)NCCCCc1ccccc1	i	nt	nt	nt	nt	nt	nt	nt	nt
